# Shown are actives, neighbours in structure and some others; about 6.5% of the full set was active somewhere.
# FMDV inh = antivirals against foot and mouth disease virus; FMDV antiviral cell-based qHTS; Potency, µM (series often up to 57.9 µM), for the others: top-dose activity change, negative = inhibition, usual class: inhibitors; actives 1.2% (n = 410,000); AID 1159524; calls by dose curve; tested in HEK293T cells; also: read-out not given here; potency is read from the fitted curve at half-maximal effect; nearly all actives have a fitted effect of over 45% in size
# MARV entry inh = blocks Marburg virus binding to or entry into cells | Marburg virus pseudotyped entry inhibition, cell reporter | Potency, µM (top dose mostly 37.8 µM), without a hit: top-dose activity change, negative = inhibition, most hits filed as inhibitors | actives 1.8% (n = 300,000); calls by dose curve; tested in HEK293 cells; also: potency is read from the fitted curve at half-maximal effect
# Vaccinia mCherry = vaccinia inhibition (mCherry reporter); Vaccinia virus mCherry reporter infection, fluorescence; Potency, µM (titrated, usually from 36.5 µM), without a hit: at the top dose activity change, negative = inhibition, hits mostly inhibitors; actives 0.63% (n = 310,000); AID 720579; calls by dose curve; tested in A549 cells; also: potency is read from the fitted curve at half-maximal effect; nearly all actives have a fitted effect of over 35% in size
# HCMV antiviral = human cytomegalovirus inhibition; activity change, negative = inhibition, % at 57.5 µM; HFF cells, HCMV-luciferase reporter, 72 h; hits give low values; actives 4.5% (n = 410,000); in the data active = activity change below about -60%; inconclusive = no clear call, values can overlap the other calls; inactive = above about -39%
#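 Compounds were evaluated in HFFs infected with an HCMV luciferase reporter virus (MOI 1 PFU/cell). Luciferase in lysates collected 72 h post infection served as the replication measure.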
# VACV Venus inh = vaccinia inhibition (Venus reporter); Vaccinia virus Venus reporter expression, fluorescence; Potency, µM (titrated, usually from 36.5 µM), inactives show top-dose activity change, negative = inhibition, most hits filed as inhibitors; actives 0.46% (n = 330,000); AID 720580; calls by dose curve; tested in A549 cells; also: potency is read from the fitted curve at half-maximal effect; nearly all actives have a fitted effect of over 30% in size
# LASV entry inh = blocks Lassa virus binding to or entry into cells | AID 540256 | actives 1.2% (n = 300,000) | Potency, µM (titrated, usually from 37.9 µM), without a hit: at the highest dose activity change, negative = inhibition, actives largely listed as inhibitors | Lassa virus pseudotype entry inhibition, cell reporter; calls by dose curve; tested in HEK293 cells; also: potency is read from the fitted curve at half-maximal effect; nearly all actives have a fitted effect of over 50% in size
# Active calls of the source: *; i = inactive; u = inconclusive; x = not tested or not shown; ! = not confirmed by another sample; [ ] = another dose, or the depositor's remark. % is scaled to controls: 0 for no effect and ±100 for the full control effect.
SMILES,FMDV inh,MARV entry inh,Vaccinia mCherry,HCMV antiviral,VACV Venus inh,LASV entry inh
COc1ccc(-c2ccccc2-c2noc3ccccc23)cc1,x,x,x,-1.3,x,x
CCCCn1c(N)c(NCC(C)C)c(=O)[nH]c1=O,-12.9%,0.0%,10.5%,-91.0*,3.6%,15.6%
C#Cc1cccc(C(=O)N(Cc2cccnc2)CC2CCCN(C3CCCCC3)C2)c1 (stereo not given),-9.9%,x,i,-63.0*,-1.6%,x
O=c1c2c([nH]c3ccc(Br)cc13)CCCC2,-2.7%,-24.7%,x,47.5,-8.7%,u
N=c1n(CCN2CCCCC2)c2ccccc2n1CC(O)COc1ccc(Cl)cc1Cl (stereo not given),-15.9%,5.62µM*,-12.3%[7.34 µM],-99.0*,-7.6%[7.34 µM],u
CC(=O)c1ccc(N2CCN(C(=O)C3CCN(S(=O)(=O)c4c(C)noc4/C=C/c4ccc(C)cc4)CC3)CC2)cc1,-23.4%,x,-22.4%,-23.7,-15.2%,-1.4%[46.1 µM]
O=C(/C=C/c1ccccc1)NC(NC(=S)Nc1ccc(Cl)cc1)C(Cl)(Cl)Cl (stereo not given),-20.6%,4.61µM*,x,u,x,u
COc1ccc(-c2cc(-c3ccccc3)c(C#N)c(S(C)=O)n2)cc1 (stereo not given),u,u,x,-98.9*,x,u
COC(=O)c1cc(CNC(=O)c2cccc(F)c2)cc(NC(=O)c2ccccc2OC)c1,-9.7%,x,-4.8%,x,-1.3%,x
C#CCOCCOCCOCCNc1nc(N2CCN(C(=O)CCCCCCCCCCNC(=O)[C@H](CCCCN)n3cc(CCO)nn3)CC2)nc(N2CCN(C(=O)CCCCCCCCCCNC(=O)[C@H](CCCCN)n3cc(CCO)nn3)CC2)n1,-11.4%,x,i,x,u,x
O=C1C=C(Nc2ccc(F)cc2)c2ccccc2C1=O,u,u,u,34.3,-16.9%,u
Cc1ccc(C)c(N2CCN(C(=O)C3CCCCN3S(=O)(=O)c3ccc(F)cc3)CC2)c1 (stereo not given),31.6µM*,10µM*!,-9.8%,-19.3,-22.7%,-24.5%
COc1cccc(C(=O)Nc2nc(-c3nnn(-c4cc(C)ccc4C)c3C)ns2)c1,u,x,-19.7%,-11.6,-14.6%,24.2%[46.1 µM]
CCN(CC)CCCNC(=O)CSc1nc(-c2ccc(OC)cc2)cc(C(F)(F)F)n1,0.2%,x,-2.8%,-37.3,-13.5%,-1.8%[46.1 µM]
CCCN1CNc2c(c(=O)[nH]c(=S)n2CCc2cccc(Cl)c2Cl)C1,x,x,-7.9%,x,-29.0%,x
COCCCNc1nc(-c2ccc(Cl)cc2)nc2ccccc12,-26.7%,11.2µM*,-17.0%,33.3,-21.4%,u
Cc1ccc(C(=O)Nc2ccc3c(c2)OCCO3)c(C)c1,u,1.26µM*,i,u,9.6%,u
Nc1nc2ncc(=O)[nH]c2c(=O)[nH]1,0.8%,x,i,x,0.0%,x
CCOC(=O)c1c(NC(NC(=O)C(C)C)C(Cl)(Cl)Cl)sc2c1CCC2 (stereo not given),u,11.2µM*,-14.8%,-3.6,-14.5%,u
O=Cc1ccccc1OCCN1CCCC1=O,-11.2%,x,x,-62.6*,x,x
Cc1ccc(NC(=O)C2CCN(c3cnccn3)CC2)cc1,-13.9%,x,x,20.0,x,x
Cc1ccc(C)c(CSc2nc3ccncc3n2CC(=O)Nc2ccc(N(C)C)cc2)c1,-26.9%,-22.5%[46.1 µM],-10.1%,-21.2,-6.2%,-9.9%[46.1 µM]
CC(C)c1ccc(NC(=O)CN2C(=O)CSc3ccc(S(=O)(=O)N4CCCC4)cc32)cc1,-3.8%,x,-8.9%,-36.4,-7.0%,-14.1%[46.1 µM]
C#CCOCCOCCOCCNc1nc(N2CCN(C(=O)CCCCCCCCCCNC(=O)[C@H](CCCCN)n3cc(CCCC(=O)O)nn3)CC2)nc(N2CCN(C(=O)CCCCCCCCCCNC(=O)[C@H](CCCN=C(N)N)n3cc(C[C@@H](C)CC)nn3)CC2)n1,u,x,u,x,11.2µM*,x
CCn1c2ccccc2c2cc(/C=N/NC(=O)c3ccc(O)cc3)ccc21,-21.9%,7.08µM*,-25.1%,-38.0,u,5.01µM*
SMILES,FMDV inh,MARV entry inh,Vaccinia mCherry,HCMV antiviral,VACV Venus inh,LASV entry inh
O=P1(Oc2ccccc2)OCCCS1 (stereo not given),35.5µM*,x,x,21.6,x,x
Cc1[nH]n(-c2ncc(-c3ccccc3)s2)c(=O)c1C(c1ccc(Cl)cc1)C(C#N)C#N (stereo not given),20µM*,14.0%,-18.9%,-1.6,-13.5%,7.3%
Cc1cccc2[nH]cc(/C=C3/C=Nc4ccccc43)c12,x,x,-16.5%,x,26.0%,x
Cc1ccc(-c2csc(NC(=O)c3cccc(S(=O)(=O)N4CCN(C)CC4)c3)n2)cc1,12.6µM*,-1.6%,-11.1%,16.1,-4.7%,-3.8%
N=c1c2c(n(Cc3ccc([N+](=O)[O-])cc3)c3c1CCC3)CCCC2,0.0%,u,-0.8%,-85.5*,-1.4%,-7.7%
Cc1ccc(S(=O)(=O)N2CCN(c3nc(-c4cccs4)nc4cccnc34)CC2)cc1,x,x,-5.7%,x,-21.3%,x
CCc1ccccc1NC(=O)CSc1nc2n[nH]c(C)c2c(=N)n1-c1ccc(OC)cc1,u,u,x,16.1,u,-21.5%
CN(C)CCCN(C(=O)c1cc2ccccc2oc1=O)c1nc2ccc(F)cc2s1,0.5%,-6.6%,i,-11.6,-4.0%,7.5%
COc1ccc2oc(=O)c(C(=O)NCc3ccc(C)cc3)cc2c1,5.4%,x,x,-99.7*,x,x
CC(C)(C)n1cc(C(=O)c2ccc3ccccc3c2O)cn1,15.8µM*,3.98µM*,-10.8%,u,-3.1%,12.6µM*
C/C(=N\NC(N)=S)c1ccc2c(c1)OCCO2,33.9%,-1.6%,u,30.6,u,-26.9%
CCOc1ccc(NC(=O)CN(C)C(=O)CCc2ccccc2Cl)cc1OCC,u,-1.5%,-17.5%,-80.4*,u,12.9%
CC1=C(c2ccc(C)c(C)c2)S(=O)(=O)N(Cc2ccc(C(=O)NCc3ccc(C)cc3)cc2)C1=O,2.5%,-1.6%[46.1 µM],-6.9%,2.7,-15.1%,x
O=C1O[C@H](Nc2ccc(Br)cn2)c2ccccc21,x,5.1%,x,x,x,x
Cc1ccc(NC(=O)c2ccc(S(=O)(=O)N(C)c3ccccc3)cc2)cc1S(=O)(=O)N1CCOCC1,12.6µM*,x,x,0.0,x,x
Cc1ccc(Cn2ncc3c(N4CCN(c5ccc(C)cc5)CC4)ncnc32)cc1,u,u,-19.9%,u,-20.1%,-0.1%
c1ccc(C2=Nn3c(nnc3-c3cccnc3)SC2)cc1,-5.8%,-31.8%,x,-21.8,x,-1.4%

# Screens deposited in PubChem by National Center for Advancing Translational Sciences (NCATS).
